From PubChem
A350 fluor: compound fluoresces in the Alexa 350 spectral region. Compound autofluorescence, 340/450 nm, Alexa 350 dye-equivalents; hits give high values. max dye-equivalent concentration, M. 11% of 59,000 active. AID 590; in the data active = max dye-equivalent concentration above about 10 nM; inconclusive = mostly about 1.1 nM to 9.6 nM
AID923: qHTS Assay for Allosteric/Competitive Inhibitors of Caspase-1: Spectroscopic Profiling in AFC Spectral Region; compound fluorescence, AFC spectral region (405/520 nm); Potency, µM (highest dose often 57.5 µM), most hits filed as activators; 1.1% of 75,000 active
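Titrations up to 57 uM read every 20 sec for 3 min (405/520 nm) with 50 nM caspase 1 and 5 uM Ac-WEHD-AFC, pH 7.5 HEPES buffer. Fluorescence-vs-time intercept gave baseline, scaled against on-plate AFC standard.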
HADH2 inh: HADH2 (human) dehydrogenase inhibition | Potency, µM (titrated, usually from 57.1 µM), usual class: inhibitors | AID 886 | Q99714 | 3.4% of 73,000 active | recombinant HADH2, NADH fluorescence, beta-hydroxybutyryl-CoA; note: nearly all actives have a fitted effect of over 60% in size
Target sequence (Q99714 whole entry, looked up, one chain of several): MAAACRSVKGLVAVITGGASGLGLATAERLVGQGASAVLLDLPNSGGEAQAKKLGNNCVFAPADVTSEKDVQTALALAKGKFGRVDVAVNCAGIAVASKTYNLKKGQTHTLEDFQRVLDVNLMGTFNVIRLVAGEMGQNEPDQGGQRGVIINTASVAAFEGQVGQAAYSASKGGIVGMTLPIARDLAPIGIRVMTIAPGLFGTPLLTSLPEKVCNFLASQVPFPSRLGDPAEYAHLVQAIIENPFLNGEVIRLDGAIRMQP
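His-tagged recombinant enzyme from E. coli, 20 nM, preincubated 15 min RT with compound; reaction started with 1 mM NAD+ and 90 uM beta-hydroxybutyryl-CoA in 100 mM Tris-HCl pH 9.0. NADH fluorescence (ex 360/em 450) read over 4 min; last-minus-first difference.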
HSD17B inh: HSD17B dehydrogenase inhibition; Potency, µM (top dose mostly 57.1 µM), hits mostly inhibitors; Q99714; recombinant HSD17B10, NADH fluorescence kinetic; 7.6% of 75,000 active;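 note: the protocol describes HADH2 (HSD17B10) and not the HSD17B4 of the title; nearly all actives have a fitted effect of over 70% in size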
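Activity followed as NADH fluorescence increase (ex 360, em 450 nm) every 30 seconds for 4 min, using final 90 uM beta-hydroxybutyryl CoA and 1 mM NAD+. Recombinant His-tagged enzyme, 20 nM, pH 9.0 Tris buffer, 15 min compound preincubation.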
4-MU autofl: compound fluoresces in the 4-MU spectral region. 11% of 59,000 active. compound autofluorescence, 340/450 nm, 4-MU equivalents; hits give high values. max dye-equivalent concentration, M. AID 589; in the data active = max dye-equivalent concentration above about 10 nM; inconclusive = mostly about 1.1 nM to 9.6 nM
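Compounds in 100 mM Tris, pH 8.0, sat 15 min at room temperature before fluorescence was read at 340 nm excitation/450 nm emission; a per-plate six-point 4-MU standard curve converted signals to dye-equivalent concentration at each compound concentration.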
GBA mod: human lysosomal glucosylceramidase modulation. 1.1% of 48,000 active. P04062. Potency, µM. purified enzyme, resorufin glucoside fluorescence (screen aimed at inhibitors), 20 min; in the data active = potency below about 15 µM; inconclusive = mostly about 16 µM to 33 µM;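 note: the screen sought inhibitors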
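Wild-type enzyme at 0.2 nM final in 50mM citric acid/KH2PO4, 10mM sodium taurocholate, 0.01% tween-20, pH 5.9, with resorufin beta-D-glucopyranoside at 30 uM final. Compounds titrated, 20 min at RT, red fluorescence read; AC50 from titration.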
Large screens that a line does not name were inactive. Most compounds without a hit are left out; they make up all but 13% or so of the library. Unless noted, calls come from the whole dose curve; as a rule, active = well fitted curve in the direction sought with a large enough effect; inconclusive = small, poorly fitted or top-dose-only effect, or another doubt; inactive = no such curve, though single readings can be large; an effect the other way counts as inactive or inconclusive.

CCOc1ccc(NC(=O)Cn2nnc(-c3ccccc3NC(=O)CC)n2)cc1	none
CCn1cc(C(=O)O)c(=O)c2cc(F)c(N3CCNCC3)nc21	none (no result: GBA mod)
O=C(c1cc(-c2ccncc2)nc2ccccc12)N1CCN(c2ccccn2)CC1	none
Cn1c(=O)c2[nH]c(SCCN3CCOCC3)nc2n(C)c1=S	HADH2 inh inconclusive, HSD17B inh inconclusive (no result: GBA mod)
CCC[C@@H]1C[C@@]1(CCC)[C@@H](NC(=O)Oc1ccccc1)c1ccc(C(=O)OC)cc1	none (no result: A350 fluor, 4-MU autofl, GBA mod)
CCCOc1ccccc1NC(=O)CC1Nc2ccccc2NC1=O (stereo not given)	A350 fluor 1.28e-08M, HSD17B inh inconclusive, 4-MU autofl inconclusive, GBA mod 13.9
CCOC(=O)c1cnc2c(C(=O)OC)cccc2c1NCc1ccco1	A350 fluor 3.9e-08M, HADH2 inh inconclusive, HSD17B inh 31.6µM, 4-MU autofl 3.7e-08M
O=C(Cn1ncc2c1-c1ccccc1OC2)Nc1nc2ccccc2s1	none (no result: A350 fluor, 4-MU autofl, GBA mod)
